Sampled rows, rich in hits. Any-hit rate of the full collection: about 4.1%.
FAS-TE inh: blocks the thioesterase domain of human fatty acid synthase; P49327; recombinant FAS-TE, OMFH fluorogenic substrate, fluorescence endpoint; inhibition, % at 15 µM; 0.67% of 360,000 active; AID 602261;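 active = compounds whose normalised, plate-corrected inhibition of enzyme fluorescence in the single-dose primary screen is 50% or more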;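 also: 0% = DMSO with enzyme and 100% = substrate without enzyme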
NR3A LBD binder: NR3A (human) ligand-binding domain modulation | AID 1259313 | Tm shift relative to glycine control, % at 25 µM | 2.5% of 340,000 active | NR3A LBD differential scanning fluorimetry, Tm shift; 0% = protein alone, 100% = glycine-bound protein;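 active = melting temperature shift of at least 10% of the positive control shift, at one fixed dose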
p-CIP stab down: lowers stability of the mouse p/CIP coactivator protein; Q05BA5; F442A p/CIP-EGFP cells, EGFP fluorescence, 16 h; decrease of EGFP signal, % at 10 µM; 0.01% of 290,000 active; AID 1984;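 active = EGFP signal decrease of at least 30% at 10 µM or well 3 SD below plate mean, unless failing retest; inactive = the rest, including hits failing retest or dose response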
MPTP block: inhibitors of mitochondrial permeability transition pore; AID 602449; isolated mouse mitochondria, Ca2+ swelling absorbance, 30 min; 1.4% of 360,000 active; inhibition, % at 10 µM;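 active = inhibition of 50% or more, scaled per plate between neutral and stimulator controls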;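 also: 0% = DMSO wells given calcium and 100% = 1 mM EGTA wells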
MIN6 prolif: induces beta-cell replication in MIN6 cells; MIN6 cells proliferation, ATPlite luminescence, 48 h; cells starved in 0.2% serum; 100% = growth in 10% serum; proliferation, % at 10 µM; 0.29% of 330,000 active; AID 2380;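 active = compounds whose signal lies at least 3.5 SD above the mean of all wells on their plate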;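 also: 0% = DMSO-treated cells in low-serum medium and 100% = 10% serum control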
* hit, by the source's call; x = not tested or not shown; ! = not confirmed by another sample.

SMILES	FAS-TE inh	NR3A LBD binder	p-CIP stab down	MPTP block	MIN6 prolif
N#Cc1cc(-c2ccc(Cl)cc2)cnc1Sc1ccc(F)cc1	35	13*	-7	7	-4
O=C(Nc1ccc(-c2nc3cc(Cl)ccc3c(=O)o2)cc1)c1ccco1	6	11*	0	0	-1
CCOc1ccccc1N(CC(=O)NCCSc1ccccn1)S(=O)(=O)c1ccccc1	6	-2	-22	-1	0
O=C(N/N=C/C=C\c1cccc([N+](=O)[O-])c1)c1cccnc1	1	12*	-4	0	-4
Oc1ccc(/C=N/NC(=S)Nc2cccnc2)c(O)c1	-3	12*	4	3	-7
COc1cc(NS(=O)(=O)c2ccc(NC(=O)c3ccc(F)cc3)cc2)ncn1	-5	13*	-12	1	-4
O=C(O)CCCN1C(=O)/C(=C/c2ccncc2)SC1=S	-6	-2	0	0	-1
COCCCn1c(Cc2csc(Nc3ccc(F)cc3)n2)nnc1SCC(N)=O	-8	0	-7	-4	-2
CC12COC3(C(=O)Nc4ccc(Cl)cc4)CC1CCC32C (stereo not given)	8	-2	-4	0	-2
Cc1ccc(C(=O)NCCSC2CCCCC2)cc1S(=O)(=O)Nc1ccccc1	30	16*	-3	28	-3
COc1ccccc1NC(=O)COc1ccc(/C=N/NC(=O)CSCc2ccc(Cl)cc2)cc1	17	5	0	-3	-4
C[C@@H]1CN([C@H](C)CO)C(=O)c2cc(NC(=O)c3ccncc3)ccc2O[C@@H]1CN(C)C(=O)Nc1ccccc1	-11	1	x	0	2
Cc1cc2nc(-c3ccc(SCC(=O)Nc4nccs4)nc3)[nH]c2cc1C	-12	0	-1	4	x
O=C1NN(c2ccc(F)c(Cl)c2)C(=O)/C1=C\c1cccc(OC(=O)c2cccs2)c1	12	24*	1	-1	-4
O=C(Nc1ccc(S(=O)(=O)N2CCCCC2)cc1)c1ccc(Cl)nc1	2	24*	x	1	-1
CN(C)Cc1csc(NC(=O)Nc2ccccc2Cc2ccccc2)n1	-8	x	x	3	x
COc1ccc(-c2cnnc(N/N=C/c3ccc(-c4ccc([N+](=O)[O-])cc4)o3)n2)cc1	-15	19*	-52	0	x
Cc1ccc(NC(=O)CSCc2cc(=O)n3nc(C4CC4)sc3n2)cc1	-1	4	10	-1	-3
O=C(COc1ccc(/C=N/NC(=O)c2ccccc2O)cc1)Nc1ccc([N+](=O)[O-])cc1	1	37*	-5	6	-1
CC(N)c1csc(Nc2ncccn2)n1 (stereo not given)	-8	x	x	-1	x
CCN(Cc1ccccc1)C(=O)COC(=O)CNC(=O)c1ccc(C)s1	-1	-1	-1	0	-4
O=C(Nc1ccccc1)N1C(=O)C2(OCCO2)c2ccccc21	-8	13*	-2	-2	0
O=C(NC(=S)Nc1ccc(F)c(Cl)c1)C1CC1	7	1	-15	0	-7
O=C(Nc1cccc(O)c1)c1ccc(S(=O)(=O)N2CCCCCC2)cc1	5	2	4	0	3
CCOC(=O)C1(C)CCCCCN1C(=O)/C=C/c1ccccc1 (stereo not given)	-3	x	x	0	x
SMILES	FAS-TE inh	NR3A LBD binder	p-CIP stab down	MPTP block	MIN6 prolif
Cc1ccc(O)c(NC(=S)NC(=O)c2ccc(-c3ccc(Cl)cc3)o2)c1	18	29*	x	4	-4
CCc1ccc2oc(=O)cc(CN3CCOCC3)c2c1	-3	10*	-14	0	1
O=S(=O)(N/N=C/c1ccc(Cl)cc1)c1ccc(Cc2ncc(C(F)(F)F)cc2Cl)s1	20	29*	2	6	-3
COc1ccc2ccccc2c1/C=N/NC(=O)c1nnn(-c2nonc2N)c1CN(C)C	-2	0	8	0	-1
CN(C)S(=O)(=O)c1cccc(-c2nn(-c3ccccc3)cc2/C=C(/C#N)C(=O)NCc2ccco2)c1	31	16*	-21	-1	0
O=C(c1[nH]c(C(F)(F)F)nc1-c1ccccc1)N1CCN(c2ncccn2)CC1	-8	x	x	0	x
O=c1[nH]ncc(N/N=C\c2cccs2)c1Cl	-8	-2	-6	0	1
Cc1ccc2c(c1)CCO[C@@]21O[C@H](CCO)C[C@H](O)[C@H]1O	-6	x	x	-2	x
COc1ccc(CN2C(=O)C(CC(=O)NCC3CCCCC3)CC(C(=O)N(C)C)=C2C)cc1 (stereo not given)	-7	x	x	-1	x
Cc1ccc(Oc2ncccc2/C=N/OCc2ccc(Cl)cc2Cl)cc1	16	14*	0	0	-5
O=C(NC1CC1)c1cccc(NC(=O)c2cc(S(=O)(=O)N3CCOCC3)ccc2Cl)c1	-8	-1	x	0	-1
Cc1ccc(C(=O)COC(=O)CNS(=O)(=O)c2ccccc2)cc1[N+](=O)[O-]	0	18*	1	0	0
OCc1cn(-c2ccccc2)nc1-c1ccc(Br)cc1	23	34*	6	1	0
Cc1cc(NC(=O)c2sc(Nc3cccc(C(F)(F)F)c3)nc2N)no1	9	20*	4	14	-3
COCc1cc(CN(C)C(=O)C2CCC(=O)N(Cc3cccc(OC)c3)C2)[nH]n1 (stereo not given)	-3	0	2	0	-2
CCOc1ccc(N2C(=O)Nc3ccc(Br)cc3C2(O)C(=O)NC(C)C)cc1 (stereo not given)	-3	12*	-3	0	7
COc1ccccc1NS(=O)(=O)c1cc(N)ccc1N1CCCCC1	15	33*	-10	-1	1
O=C(CSc1nc2[nH]c(=O)cc(O)c2s1)Nc1ccc(Cl)c(C(F)(F)F)c1	-4	12*	x	0	-8
O=C1CCC2c3[nH]c4ccccc4c3CCN12 (stereo not given)	-9	x	x	1	x
O=C(NCc1ccc2c(c1)OCO2)Nc1cccc(Cl)c1	29	-5	-8	5	-1
COC(=O)c1sccc1NC(=O)c1cccnc1	-9	669*	-3	0	2
Cc1nc(Nc2cccc(Cl)c2)c2oc3ccccc3c2n1	16	36*	6	0	-6
COCCNC(=O)C1(C)CCN(Cc2cccc(Oc3ccccc3)c2)C1 (stereo not given)	-6	x	x	-1	x
Cc1ccc(C(=O)CCC(=O)N2CCN(C/C=C/c3ccccc3)CC2)cc1	-1	x	x	-1	x
CC(=O)OC(C)(C)/C=C/C(=O)[C@](C)(O)C1[C@H](O)C[C@@]2(C)C3CC=C4C(C=C(O[C@@H]5O[C@H](CO)[C@@H](O)[C@H](O)[C@H]5O)C(=O)C4(C)C)[C@]3(C)C(=O)C[C@]12C (stereo not given in full)	-5	16*	x	2	-5
O=C(N/N=C/c1cccc([N+](=O)[O-])c1)c1ccc(COc2ccccc2-c2ccccc2)cc1	29	16*	-8	9	-2
O=C(CNCc1cccnc1)Nc1cc(C(F)(F)F)ccc1N1CCOCC1	-3	-1	12	2	2
Nc1nc(-c2ccccc2)cn1N	0	11*	4	-5	-2
